The entries come from a sample that favours hits as a whole.
Pf Dd2 growth = Plasmodium falciparum Dd2 growth inhibition | P. falciparum Dd2 growth, SYBR Green, 72 h | Potency, µM (doses to about 28.9 µM), most hits filed as inhibitors | hit rate 4.3% among 120,000; active = well fitted inhibition curve with a large enough effect; note: nearly all actives have a fitted effect of over 65% in size
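Infected erythrocytes (Dd2, 0.3% parasitemia, 2.5% hematocrit final) are added to compound in RPMI-1640/Albumax II medium, grown 72 h at 37C in low oxygen, then lysed with saponin/Triton-X containing SYBR Green and read by fluorescence.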
Each line names hits and unclear results; the compound was inactive in the other large screens.

COc1cc(NC(=O)Cn2ccn3nc4c(c3c2=O)CCCCC4)cc(OC)c1OC	none
CSCC(=O)N1C[C@@H]2C[C@H](C1)c1c(-c3ccc(SC)cc3)ccc(=O)n1C2	none
O=c1c2c(n(Cc3ccccc3)n1-c1ccccc1)CN(Cc1ccc3[nH]ccc3c1)CC2	Pf Dd2 growth 3.16µM
COc1cc(=O)n2c(c1C(=O)NCc1cc(F)cc(F)c1)CCCC2	none
Cc1cc2ncc(C(=O)NCc3ccccn3)cn2n1	none
CS(=O)(=O)N1Cc2ccccc2CC2(CCCN2Cc2cccnc2)C1 (stereo not drawn)	none
COc1ccc(-c2cc(N3CCCN(C(=O)c4ccc5nc[nH]c5c4)CC3)n[nH]2)cc1	none
Cn1cnc2ccc(-c3cccc(C(F)(F)F)c3)nc2c1=O	Pf Dd2 growth 4.47µM
CN(Cc1cccn1C)C(=O)Nc1ccc(Cl)cc1	none
O=C(c1cccs1)N(Cc1cccnc1)c1nc2c(F)cc(F)cc2s1	none
CN1CC(=O)N(C2CCNC2)Cc2c1ncnc2N1CCC(N)CC1 (stereo not drawn)	none
COc1cc2c(cc1OCc1ccccc1)NC(=O)C21CCN(Cc2ccccc2)CC1	none
O=C(c1ccc(Cl)cc1)N1CC2(CCN(Cc3cccnc3)CC2)Cc2ccccc21	none
CCc1ccc(CNC(=O)CSc2cc(=O)n(C)c3ccc(Cl)cc23)cc1	none
Cc1cccc(-c2nc3c4ccccc4nc(NCc4ccc(Cl)cc4)n3n2)c1	none
O=[S+]([O-])(c1cccc(C(F)(F)F)c1)N1CCCC2(CC(c3ccccn3)=NO2)C1 (stereo not drawn)	none
O=C(Nc1ccc2oc(-c3ccccc3F)nc2c1)c1ccccc1Cl	Pf Dd2 growth 4µM
COc1cccc2sc(N(Cc3cccnc3)C(=O)c3ccc(S(=O)(=O)N(C)C)cc3)nc12	none
COc1ccc(-c2nnc(SC(C)C(=O)O)o2)cc1 (stereo not drawn)	none
CC(C)C(=O)N1Cc2ccccc2CC2(CCCCN2Cc2cccnc2)C1 (stereo not drawn)	Pf Dd2 growth 13µM
CCN(CC)c1cc2c(cc1F)c(=O)c(S(=O)(=O)c1ccccc1)cn2Cc1ccccc1	Pf Dd2 growth 13µM
CCCSc1nnc2n(-c3ccc(OC)cc3)c(=O)c3c4c(sc3n12)COC(C(C)C)C4 (stereo not drawn)	Pf Dd2 growth 10µM
O=C1NCCCCCCN(S(=O)(=O)c2cccs2)[C@H]2CCC[C@@H]12	none
O=C(c1cccc(F)c1)N1CCC(Oc2cccnc2)C1 (stereo not drawn)	none
COc1ccc(C2=NN(CC(=O)NCCc3ccc(OC)c(OC)c3)C(=O)CC2)cc1	none
CCCn1c2ccccc2c2cnn(CC(=O)N3CCC(C(=O)OCC)CC3)c(=O)c21	none
COc1ccc(-n2c(C)c(C(C)=O)c3cc(OC(=O)COc4ccccc4)ccc32)cc1	none
Cc1noc(C)c1C(=O)N1Cc2ccccc2CC2(CCN(CC3CCNCC3)CC2)C1	none
COc1ccc(NC(=O)c2sc3nc(C)c(C(=O)Nc4ccc(Cl)cc4)c(-c4ccc(Br)cc4)c3c2N)cc1	none
O=C(c1ccccc1)N1CC2(CCCCN2Cc2cccnc2)Cc2ccccc21 (stereo not drawn)	Pf Dd2 growth 10µM
CC(=O)N1CCN(C(=O)C[C@@H]2C[C@@H](C(C)C)[C@H](CNC(=O)c3cncnc3)C=C2C)CC1	none
CC(=O)c1cccc(NC(=O)Cn2c(SCC(=O)Nc3ccc(F)cc3)nc3ccccc32)c1	none
O=C(NCC1CC1)C1(CCO)CC12CCOCC2 (stereo not drawn)	none
O=C(Nc1ccccc1C(F)(F)F)N1CCCC1c1nncn1-c1ccccc1 (stereo not drawn)	none
CC(=O)c1ccc(NC(=O)C2CCCN(S(=O)(=O)c3ccc(Br)s3)C2)cc1 (stereo not drawn)	none
Cc1cc(C)c2c(=O)c3c(oc2c1)C(=O)N(Cc1ccco1)C3c1ccc(F)cc1 (stereo not drawn)	none
CC(=O)Nc1ccc(CN2C[C@@H](F)[C@@H](OCc3nc4ccccc4n3C)C2)cc1	none
CCC(CC)c1cc([C@H]2CN3CC[C@H]2C[C@@H]3COC(=O)Nc2ccccc2)nc(-c2ccncc2)n1	none
CCCNC(=O)c1cc2c(=O)[nH]c(C)cn2n1	none
CC(C)CNC(=O)N1CCC2(CC1)N(Cc1cccc(F)c1)C(=O)CS2=O (stereo not drawn)	none
Fc1ccc(-c2ccc3ncc(Nc4ccc5c(c4)OCO5)n3n2)cc1	none
CN1CCC(N2CCN(C(=O)C3CCCCC3)CC2)C1=O (stereo not drawn)	none
Cc1cc(C(=O)N2C[C@@H](COCC3CC3)[C@H](c3ccccn3)C2)c(C)o1	none
COc1ccc(NC(=O)CC[C@H]2NC(=O)c3ccccc3NC2=O)cn1	none
CCN1CCCN(C(=O)c2cccnc2)CC12CCOCC2	none
CC(C)NC(=O)c1coc(COc2ccc3c(c2)C(c2cccc(F)c2)N(C(=O)C2CC2)CC3)n1 (stereo not drawn)	none
O=C(C1CCCC1)N1CC2(CCCCN2C2COC2)Cc2ccccc21 (stereo not drawn)	none
CC(=O)N1CCC(NC[C@H]2Cn3c(-c4ccc(F)cc4)cnc3CO2)CC1	none
Cc1ccccc1NC(=O)c1ccc(Cl)c(S(=O)(=O)N2CCCCCC2)c1	none
Cc1cn2nc(C(=O)NCCc3ccc(S(N)(=O)=O)cc3)cc2c(N2CCCC2)n1	none
O=C(NCc1cccc(Cl)c1)NCc1noc2ccccc12	none
COCCN(CC1CC1)C(=O)c1ccc2nc(-c3ccc(F)cc3)cn2c1	none
CCC(C)(C)C1CCc2c(sc(NC(=O)C3c4ccccc4Oc4ccccc43)c2C(N)=O)C1 (stereo not drawn)	none
Fc1ccc(-c2ccc3ncc(Nc4ccnc(N5CCOCC5)c4)n3n2)cc1	Pf Dd2 growth 0.562µM
Cc1ccccc1CN1CCc2nc(N3CCN(c4ncccn4)CC3)ncc2C1	Pf Dd2 growth 8.9µM
CCN(CC)c1cc2c(cc1F)c(=O)c(S(=O)(=O)c1cccc(C)c1)cn2C	none
O=C(CCc1ccc(O)cc1)N[C@H]1CC[C@H](Nc2nccc(-c3cccnc3)n2)C1	Pf Dd2 growth 11.2µM
CN1C(=O)C(CC(=O)N2CCC(CO)CC2)(Cc2ccccc2)c2ccccc21 (stereo not drawn)	none
CN(C)c1ccc(C(=O)Nc2ccc(-c3nc4ccccc4o3)cc2)cc1	none
CC(C)CNc1nccc(C2(c3ccccc3Cl)CCNCC2)n1	Pf Dd2 growth 5µM
CC(C)C(=O)N1CCC2(CC1)OCC(C(=O)N1CCCC1)N2C(=O)c1ccccc1 (stereo not drawn)	none
Cc1ccc(C(=O)N2CCc3sc(C(=O)NC(C)c4ccccc4)cc3C2)cc1 (stereo not drawn)	Pf Dd2 growth 7.1µM
CC(C)N1CCC(OCCCNC(=O)C2CCCCC(=O)N2)CC1 (stereo not drawn)	none
O=c1c2ccccc2nc(/C=C/c2ccccc2)n1-c1ccccc1F	none
COc1cc(CN2CCc3nc(N4CCN(c5ccccc5F)CC4)ncc3C2)ccc1OC(C)C	none
CN(C(=O)c1ccc2nc(-c3ccc(F)cc3)cn2c1)C1CCOCC1	none
CCOc1cc(=O)n2c(c1C(=O)Nc1ccccc1CC)CCCC2	none
c1ccc(Oc2ccccc2-c2cc3c(cn2)CN(Cc2ccncc2)CCN3)cc1	Pf Dd2 growth 8.9µM
CCOc1ccc(CN2CCc3nc(N4CCN(c5ccccn5)CC4)ncc3C2)cc1OC	none
O=C(NCc1ccco1)Nc1cccc(-c2ccc(N3CCCC3)nn2)c1	Pf Dd2 growth 11.2µM
Cc1cn2nc(C(=O)NCCc3cccs3)cc2c(N2CCCC2)n1	Pf Dd2 growth 7.1µM
Cn1nc(-c2ccc3ccccc3c2)cc1[C@H]1CN2CC[C@H]1C[C@@H]2CNC(=O)COc1ccccc1	none

Assay outcomes from PubChem BioAssay.
